Results filed as inconclusive are left out. Entries that show only a call come without a potency. Active and inactive are the calls of the source. Calls follow the shape of the dose curve; as a rule, active = well fitted activation curve with a large enough effect; inconclusive = small, poorly fitted or top-dose-only effect; inactive = no such curve, though single readings can be large or run the other way.
Experiment: qHTS Assay for NPC1 Promoter Activators: Hit Validation Using Renila Luciferase Read-Out for NPC1
Outline: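 Huh7 cells stably carrying NPC promoter-luciferase reporter, exposed to compound for 24 h at 37 deg C. Luminescence read 10 min after adding luciferase detection reagent at room temperature.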
Potency is read from the fitted curve at half-maximal effect.

Row | Structure (SMILES) | Potency
1 | COc1ccc(-n2cc(-c3ccc(Cl)cc3)[nH]c2=S)cc1 | inactive
2 | CCN(CC(=O)N(CC(C)C)c1c(N)n(CC(C)C)c(=O)[nH]c1=O)Cc1nc2ccccc2c(=O)[nH]1 | inactive
3 | CC(=O)NC(=S)Nc1ccc2oc(-c3cc(F)c(F)cc3Cl)nc2c1 | inactive
4 | CCOc1cc(C(=O)N=c2sccn2C)ccc1OC(F)F | inactive
5 | CC1CCCN(C(=S)Nc2ccc(Nc3ccccc3)cc2)C1 (stereo not drawn) | inactive
6 | Cc1ccc(NC(=O)Nc2cccc3ccccc23)cc1 | inactive
7 | CCC(=O)Nc1cc(-c2cc3ccccc3oc2=O)ccc1OC | inactive
8 | Cc1ccc(N=Cc2sc(O)c3ccccc23)c(C)c1 | inactive
9 | CCOc1cc(C2C(C#N)=C(N)Oc3n[nH]c(C)c32)ccc1OCCN1CCOCC1 (stereo not drawn) | inactive
10 | CN(C)C(=O)[C@H]1C[C@H]1[C@@H](O)[C@H](CO)NC(=O)[C@H](COCc1ccccc1)NC(=O)OC(C)(C)C | inactive
11 | CCOC(=O)c1csc(COc2ccc(OC)cc2)n1 | inactive
12 | Cc1ccc2c(c1)sc1nc(=O)n(-c3ccccc3)c(=O)n12 | inactive
13 | C=CCn1c(C)nnc1SCC(=O)Nc1nccs1 | inactive
14 | Cc1ccc(NC(=O)c2ncc(Cl)c(Cl)c2Cl)cc1C | inactive
15 | Cc1cc(C)cc(N(CC(=O)NC2CCCC2)C(=O)CNC(=O)c2ccco2)c1 | inactive
16 | COc1ccc(/C=C\C(=O)c2c(O)ccc3c(C)cc(=O)oc23)cc1OC | inactive
17 | O=C(CSc1nnc(-c2ccccn2)o1)Nc1ccccc1F | inactive
18 | O=S(=O)(c1cccs1)N1CCN(c2ncccn2)CC1 | inactive
19 | C=CCOC(=O)N1CCN(c2cccc(C(F)(F)F)c2)CC1 | inactive

Row | Structure (SMILES) | Potency
20 | Cc1ccc(CNC(=O)Nc2ccc(C)cc2)cc1 | inactive
21 | Cc1ccc(S(=O)(=O)/N=C(/Nc2ccccn2)c2ccc(Cl)cc2)cc1 | 11.6 µM (active)
22 | O=C(CCCn1c(=O)oc2ccccc21)N1CCN(c2ccccn2)CC1 | inactive
23 | Cc1ccccc1NC(=O)CSc1ccc(-c2cccnc2)nn1 | inactive
24 | O=C(C[N+]1(CC#Cc2ccccc2)CCCCC1)c1ccccc1 | inactive
25 | Cc1ccc(C(=O)Nc2ccc(N3CCN(C)CC3)nc2)cc1 | inactive
26 | CCCCCCOc1ccc(OC(=O)c2cccnc2)cc1 | 1.84 µM (active)
27 | O=C(CSc1nccn1Cc1ccco1)Nc1ccccc1F | 36.8 µM (active)
28 | O=C(COC(=O)c1ccc(-c2nnc(-c3ccccc3)o2)cc1)c1ccccc1 | inactive
29 | CC(C)C(NC(=O)c1ccc([N+](=O)[O-])cc1Cl)C(=O)N1CCCC1 (stereo not drawn) | inactive
30 | CCOc1ccc(CNC(=O)C2CCCN(S(C)(=O)=O)C2)cc1OC (stereo not drawn) | inactive
31 | COc1ccc(-c2cc(C(=O)Nc3ccccc3F)on2)cc1 | inactive
32 | Cc1ccc(N(O)C(=O)NCCCCNC(=O)N(O)c2ccc(C)cc2)cc1 | inactive
33 | Cc1cccc(C)c1NC(=O)Nc1cccs1 | inactive
34 | COCCSc1ncnc2c1oc1nc3c(cc12)COC(C)(C)C3 | inactive
35 | Cc1ccc(C2C3=C(CC(C)(C)CC3=O)N(CCN3CCOCC3)C3=C2C(=O)CC(C)(C)C3)cc1 | 16.4 µM (active)
36 | CC(C)(C)C(=O)NC(=S)Nc1ccccc1F | inactive
37 | O=C(CCNC(=O)c1ccc(Br)o1)NCc1ccc(Cl)cc1 | inactive
38 | CNC(=O)Cn1nc(C)c2ccccc2c1=O | inactive

From PubChem BioAssay AID720526 (National Center for Advancing Translational Sciences (NCATS), 2013)
